Experimental findings from PubChem BioAssay (NCI) are described below.

The panel holds about 83,000 compounds, 20% with a hit somewhere; the sample as a whole holds those more often.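 In brief: 96-well plates, 48 h treatment, single concentration, percent growth endpoint.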 A number with no mark means an inactive call. The source made the active and inactive calls. Rule for the calls: active = growth percent below 10; inactive = the rest.

Test in all cases: NCI-60 one-dose screen, 48 h (100 = growth as untreated, 0 = no growth, -100 = all killed)
Conditions in all cases: 10 µM unless noted

The subject of experiment [1] is T-47D breast.
Experiment [2] relates to BT-549 breast.
In experiment [3] the test system is MDA-MB-435 melanoma.
Experiment [4] relates to SW-620 colon.
For experiment [5], the system named is MCF7 breast.
Experiment [6] deals with HCT-116 colon.
The test system of experiment [7] is HCC-2998 colon.
Experiment [8] concerns KM12 colon.

On to `O=C(Nc1nc(-c2ccc(Cl)cc2)nc2c1sc(=S)n2-c1ccccc1)C(F)(F)F`, for which the growth in experiment [1] was -14.8% (active); in experiment [2], 28.3%; in experiment [3], 50.6%; in experiment [4], 34.3%; in experiment [5] it was 57.1%; in experiment [6], 3.7% (active). For the same molecule, the growth is 68.4% in experiment [7] and 32.8% in experiment [8].

As to `CCOc1ccccc1Cn1ccnc1CCc1c(Cl)c(O)cc(O)c1C(=O)OC`, the growth is 92.4% in experiment [1]; 98.8% in experiment [2]; 110% in experiment [3]; 104% in experiment [4]; 91.7% in experiment [5]; 89.3% in experiment [6]. Also, the growth in experiment [7] was 97.8%; in experiment [8], 98.4%.

With `CC1CN(S(=O)(=O)c2oc(-c3ccc(Cl)cc3)nc2C#N)CC(C)O1` (configuration not stated), the growth in experiment [1] is 27%; in experiment [2], 89%; in experiment [3], 86.4%; in experiment [4], -66.1% (active); in experiment [5], 55.2%; in experiment [6], -53.4% (active). Also, the figures for the growth in experiment [7] and in experiment [8] were 105% and 100%, respectively.

For the molecule `O=C(CSc1nc2ccc([N+](=O)[O-])cc2[nH]1)Nc1ccc([N+](=O)[O-])cc1`, the growth in experiment [1] was 3.64% (active); in experiment [2], 7.77% (active); in experiment [3], 14.3%; in experiment [4], 31.9%; in experiment [5] it was 16%; in experiment [6] it was 9.88% (active). The figures for the growth in experiment [7] and in experiment [8] were 31.1% and 21.8%, respectively.

`CCN(CC)CCn1c2ccc(O)cc2c2sc3cc(O)ccc3c(=O)c21`: the growth in experiment [1] is 50.4%; in experiment [2], 62.1%; in experiment [3], 40.5%; in experiment [4], 15.5%; in experiment [5], 8.08% (active); in experiment [6] it was 12.1%. In addition, the growth in experiment [7] is 42.3%; in experiment [8], 29.4%.

Turning to `O=C(Nc1ccc(Oc2cccc(Cl)c2)c(Cl)c1)c1cnccn1`, the growth in experiment [1] is 40.7%; in experiment [2] it was 57.4%; in experiment [3], -39.7% (active); in experiment [4], 22.7%; in experiment [5], 20.3%; in experiment [6] it was 20.9%. In addition, the growth is 50.8% in experiment [7] and 20.7% in experiment [8].

Take `Cc1cc(=O)oc2cc(OCc3nn4c(Nc5nc6ccccc6s5)c(-c5ccccc5)nc4s3)ccc12`: the growth was 88.1% in experiment [1]; 92.6% in experiment [2]; 88.8% in experiment [3]; 85.3% in experiment [4]; 84.1% in experiment [5]; 85.4% in experiment [6]. The growth in experiment [7] is 98.5%; in experiment [8], 89.6%.

In the case of `Nc1nc2ccccc2c2c(=O)c3cccc(Cl)c3sc12`, the growth in experiment [1] was 38.7%; in experiment [2], 99.2%; in experiment [3], 96.9%; in experiment [4] it was 89%; in experiment [5], 12.2%; in experiment [6], 64.8%. Also, the growth in experiment [7] was 63%; in experiment [8], 89.8%.

Regarding `O=c1[nH]c(-c2ccccc2)nc2sc3cc(O)ccc3c12`, the growth in experiment [1] was 93%; in experiment [2] it was 82.3%; in experiment [3] it was 85.9%; in experiment [4], 101%; in experiment [5], 73.8%; in experiment [6], 92.5%. The growth in experiment [7] was 95.9%; in experiment [8], 87.6%.

Take `COc1cc(C2c3cc(OC(C)=O)c(OC)cc3CC3C(=O)OCC32)ccc1OC(C)=O` (configuration not stated): the growth is 103% in experiment [1]; 99.6% in experiment [2]; 118% in experiment [3]; 101% in experiment [4]; 101% in experiment [5]; 98.2% in experiment [6]. Besides, the values for the growth in experiment [7] and in experiment [8] were 104% and 117%, respectively.

Take `O=C(/C=C/c1cccc(Cl)c1)c1cccc(OCCCOc2cccc(C(=O)/C=C/c3cccc(Cl)c3)c2)c1`: the growth is 90.4% in experiment [1]; 90.2% in experiment [2]; 102% in experiment [3]; 90.7% in experiment [4]; 20.8% in experiment [5]; 37% in experiment [6]. For the same molecule, the growth in experiment [7] is 109%; in experiment [8], 96.8%.

As for `O=c1c2cnn(-c3ccccc3)c2n2c(CN3CCOCC3)nnc2n1-c1ccccc1`, the growth in experiment [1] is 81.9%; in experiment [2], 75.2%; in experiment [3] it was 112%; in experiment [4], 110%; in experiment [5], 99.3%; in experiment [6], 78.8%. The growth was 104% in experiment [7] and 101% in experiment [8].

Take `O=C(c1ccccc1)c1ccc(C2CCCCC2)cc1`: the growth is 85.7% in experiment [1]; 115% in experiment [2]; 99.8% in experiment [3]; 93.4% in experiment [4]; 95.7% in experiment [5]; 83.8% in experiment [6]. Further, the growth is 107% in experiment [7] and 103% in experiment [8].

Take `CCOC(=O)C1=C(c2ccccc2)N=C2SC=C(c3ccc(Cl)cc3)N2C1c1ccc(Br)cc1` (configuration not stated): the growth was 52.2% in experiment [1]; 84.3% in experiment [2]; 94.3% in experiment [3]; 78.9% in experiment [4]; 75.2% in experiment [5]; 64.9% in experiment [6]. The growth in experiment [7] is 90.5%; in experiment [8], 78.1%.

As for `CCOC(=O)Cc1cnc(N/N=C(\C)c2cc3ccccc3o2)s1`, the growth in experiment [1] is 70.5%; in experiment [2] it was 109%; in experiment [3], 108%; in experiment [4], 96.9%; in experiment [5], 81.3%; in experiment [6] it was 96.4%. In addition, the growth in experiment [7] was 105%; in experiment [8], 96.3%.

For `CS(=O)(=O)Nc1cc(-c2ccc3ncnc(Nc4ccc5c(cnn5Cc5ccc(F)cc5)c4)c3c2)cnc1Cl`, the growth was 5.06% (active) in experiment [1]; 9.27% (active) in experiment [2]; 45.3% in experiment [3]; 43.1% in experiment [4]; 14.4% in experiment [5]; 57% in experiment [6]. Moreover, the growth in experiment [7] is 59.1%; in experiment [8] it was 71.8%.

Consider `O=C(CSc1nnc(-c2cnccn2)n1-c1ccccc1)c1ccc(Cl)cc1`, for which the growth in experiment [1] is 85.9%; in experiment [2] it was 91.6%; in experiment [3], 106%; in experiment [4] it was 106%; in experiment [5] it was 94.1%; in experiment [6], 95.4%. The growth in experiment [7] was 108%; in experiment [8], 94.8%.

Consider `C#CCOc1cccc(Nc2ncnc3ccc(NC(=O)C=C)cc23)c1`, for which the growth is 39% in experiment [1]; 19.5% in experiment [2]; 43.8% in experiment [3]; 55.9% in experiment [4]; 47.6% in experiment [5]; 32.8% in experiment [6]. Further, the growth in experiment [7] is 84.6%; in experiment [8] it was 60.4%.

Regarding `NC(Cc1ccc(O)c([N+](=O)[O-])c1)C(=O)O` (configuration not stated), the growth in experiment [1] was 103%; in experiment [2], 96.9%; in experiment [3], 112%; in experiment [4], 104%; in experiment [5], 98%; in experiment [6] it was 98.5%. Moreover, the growth in experiment [7] is 99.6%; in experiment [8], 103%.

As to `CCCCNC(=O)CC1=C(C)/C(=C/c2[nH]c(-c3ccc[nH]3)cc2OC)N=C1C`, the growth in experiment [1] was 32.6%; in experiment [2], 41.7%; in experiment [3], 20.2%; in experiment [4] it was 12.5%; in experiment [5], 22.3%; in experiment [6], 3.1% (active). Besides, the growth in experiment [7] is 33.8%; in experiment [8] it was 13.4%.

Consider `C#CCOC(=O)/C=C/c1cn(-c2ccccc2)nc1-c1ccc(OC)cc1`, for which the growth is 88.3% in experiment [1]; 108% in experiment [2]; 107% in experiment [3]; 112% in experiment [4]; 79.1% in experiment [5]; 74.8% in experiment [6]. Further, the growth in experiment [7] is 105%; in experiment [8], 96.9%.

As for `N#CSc1c[nH]c2cccc(/C=C/C(=O)/C=C(/C=C/c3cccc4[nH]cc(SC#N)c34)OB(F)F)c12`, the growth was 9.55% (active) in experiment [1]; -25.3% (active) in experiment [2]; -74.7% (active) in experiment [3]; -35% (active) in experiment [4]; -22.6% (active) in experiment [5]; -88.5% (active) in experiment [6]. Besides, the growth in experiment [7] is -32.7% (active); in experiment [8], 11.7%.

As for `CCNCCNc1cc(C2CCCCC2)c(C#N)c2nc3ccccc3n12`, the growth was -19.4% (active) in experiment [1]; -19.7% (active) in experiment [2]; -38.6% (active) in experiment [3]; 7.58% (active) in experiment [4]; 14.7% in experiment [5]; -4.22% (active) in experiment [6]. Moreover, the figures for the growth in experiment [7] and in experiment [8] were 13.6% and 38.8%, respectively.

Take `COC(=O)/C=C1/SC(=Nc2cccc(OC)c2)N(CCc2c[nH]c3ccc(O)cc23)C1=O`: the growth was 42.2% in experiment [1]; 33.1% in experiment [2]; 23.5% in experiment [3]; 56.1% in experiment [4]; 20.4% in experiment [5]; 34.3% in experiment [6]. Further, the growth was 65.1% in experiment [7] and 53.5% in experiment [8].

Turning to `COc1cc2c(cc1OC)C(C)N(S(N)(=O)=O)CC2` (configuration not stated), the growth in experiment [1] was 93.1%; in experiment [2], 91.8%; in experiment [3], 110%; in experiment [4], 107%; in experiment [5], 103%; in experiment [6], 89.4%. Further, the growth was 98.1% in experiment [7] and 112% in experiment [8].

In the case of `CCOC(=O)C1=C(C)NC(=O)NC1c1c(Cl)n(CCCl)c2ccccc12` (configuration not stated), the growth in experiment [1] is 101%; in experiment [2] it was 92%; in experiment [3], 101%; in experiment [4], 96.8%; in experiment [5], 98.7%; in experiment [6], 95.1%. The growth in experiment [7] is 96.3%; in experiment [8] it was 97.4%.

Regarding `CCOC(=O)c1ccc2c(c1)nc(-c1ccccc1)n2C1CCCCC1`, the growth in experiment [1] is 66.8%; in experiment [2], 93%; in experiment [3], 102%; in experiment [4], 111%; in experiment [5], 93.3%; in experiment [6], 63.7%. Besides, the growth was 91.6% in experiment [7] and 95.1% in experiment [8].

For `c1ccc2cc(C[n+]3ccn(CCCCCCCCCCn4cc[n+](Cc5ccc6ccccc6c5)c4)c3)ccc2c1`, the growth in experiment [1] is -0.597% (active); in experiment [2], -39.6% (active); in experiment [3], 18.2%; in experiment [4], 23.2%; in experiment [5] it was 15.7%; in experiment [6], 13.3%. For the same molecule, the figures for the growth in experiment [7] and in experiment [8] were 25.2% and -5.93% (active), respectively.

As for `O=C(/C=C(/C=C/c1ccc2[nH]ccc2c1)OB(F)F)/C=C/c1ccc2[nH]ccc2c1`, the growth in experiment [1] was 6.23% (active); in experiment [2] it was -28.2% (active); in experiment [3], -4.54% (active); in experiment [4] it was 6.41% (active); in experiment [5], 12.5%; in experiment [6], -79% (active). In addition, the growth in experiment [7] is -88.3% (active); in experiment [8], -5.34% (active).
